Reference: PubChem BioAssay (NCI)
The panel holds about 83,000 compounds, 20% with a hit somewhere; the sample as a whole holds those more often.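 In brief: 96-well plates, 48 h treatment, single concentration, percent growth endpoint.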 Values without a mark were called inactive. Activity calls are given as the source filed them. Where a SMILES comes first, the peptide text is derived from it. [ ]: non-standard residue; d: D form. ξ: configuration not given here. ξD = NC(CC(=O)O)C(=O)O

Test system: BT-549 breast
Assay: NCI-60 one-dose screen, 48 h (100 = growth as untreated, 0 = no growth, -100 = all killed)
Settings: 10 µM unless noted
Method: Growth inhibition of the BT-549 human tumor cell line is measured as a screen for anti-cancer activity. Cells are grown in 96 well plates and exposed to the test compound for 48 hours. Compounds are tested at a single concentration, which is 10^-5 M for most compounds. The reported endpoint is percent growth (GI% or GIPRCNT), where numbers from 0 - 100% represent growth inhibition, and numbers from -100% - 0 represent cell death. For example, a value of 40 represents 60% growth inhibition. A value of 0 means no net growth occurred over the course of the experiment. A value of -40 indicates 40% of cells at the beginning of the experiment died by the end of the experiment. A value of -100 means all cells are dead at the end of the experiment.
NCI-60 Human Tumor Cell Lines Screen was performed using the standard one-dose NCI protocol, which is described in more detail at https://dtp.cancer.gov/discovery_development/nci-60/default.htm.
Compounds with GIPRCNT values below 10 were considered active. Activity score was based on GIPRCNT using the following formula: […]
Score is 0 for GIPRCNT values of 100 or above, 50 for GIPRCNT values of 0, and 100 for GIPRCNT values of -100.

Compound | growth
CCc1cccc(CC)c1N1C(=O)C=CC1=O | 116%
CC(=O)C1Cc2ccccc2C1=O (stereo not given) | 91.3%
COC(=O)c1ccc(=O)c2nc3/c(=C/O)c(O)cc(=O)c3[nH]c12 | 5.85% (active)
CCCCCC[C@@H](O)C/C=C\CCCCCCCC(=O)OCCOC | 99%
COc1cc(OC)c(/C=C/c2c3ccccc3cc[n+]2C)c(OC)c1 | 17.8%
CC(=O)c1ccc2c(c1)CCc1ccccc1-2 | 104%
CN(C)c1ccc(C(=C2C=CC(=[N+](C)C)C=C2)c2ccc(N(C)C)cc2)cc1 | -66% (active)
Oc1ccc(Br)cc1Sc1cc(Br)ccc1O | 43.8%
CCOC(=O)c1cc(CC)sc1NC(=O)CC(C)=O | 27.3%
CC(O)C(O)C(O)C(O)C(O)C(=O)NNc1ccccc1 (stereo not given) | 105%
O=S(=O)(O)c1cnccn1 | 95.3%
O=[n+]1c2ccccc2n([O-])c2cc(Cl)ccc21 | 74.7%
Cc1nnc(N/N=C/c2ccc([N+](=O)[O-])o2)[nH]c1=O | -22.1% (active)
CCCCCCCCCCCCN1C(C)=CS/C1=C\C=C\c1scc(C)[n+]1CCCCCCCCCCCC | 23.7%
NCC(=O)NC(CC(=O)O)C(=O)O (stereo not given) (H-Gly-[ξD]-OH) | 102%
Oc1ccc(Cl)cc1Cc1cc(Cl)ccc1O | 37.1%
OC(c1cc(-c2ccc(Cl)cc2)nc2c(Cl)cccc12)C1CCCCN1 (stereo not given) | 73.6%
O=C(Cc1ccccc1)C(F)(F)F | 97.5%
Cn1ccc(=Nc2ccc(NC(=O)c3ccc(N=c4ccn(C)c5ccc([N+](=O)[O-])cc45)cc3)cc2)cc1 | 56.1%
CN1CSC(=S)N(Cc2ccccc2)C1 | 80.3%

Compound | growth
CCCCCCN(CCCCCC)CCCNc1nccc2ccccc12 | 39.7%
CCOC(=O)NC(/C=C/c1ccccc1)NC(=O)OCC | 107%
Cc1nc([N+](=O)[O-])c(Sc2nncc(-c3ccccc3)n2)n1C | 66.6%
O=C/C=C/c1ccc([N+](=O)[O-])cc1 | 116%
NNc1ccc(Cl)cc1Cl | 88.7%
O=C(Nc1cccc(C(F)(F)F)c1)Oc1ccc(Cl)c2cccnc12 | 37.5%
CC12CCC(O)CC1=CCC1C2CCC2(C)C3=NN=CC3CC12 (stereo not given) | 124%
CCCCC(C=O)(C=C=C(C)C)CC (stereo not given) | 103%
Cc1nn(CCO)c(C)c1N=[N+]([O-])c1c(C)nn(CCO)c1C | 50.5%
O=C(CCl)N(c1ccccc1)c1ccccc1 | 106%
CCOc1cc(F)c([N+](=O)[O-])cc1[N+](=O)[O-] | 87.3%
COc1cc(-c2ccc(-[n+]3nc(-c4ccc([N+](=O)[O-])cc4)nn3-c3ccc([N+](=O)[O-])cc3)c(OC)c2)ccc1-[n+]1nc(-c2ccc([N+](=O)[O-])cc2)nn1-c1ccc([N+](=O)[O-])cc1 | 26.9%
CCN(CC)CCNc1ccc([N+](=O)[O-])c2sc3ccccc3c(=O)c12 | 72%
O=C1C=Cc2ccccc2/C1=C/c1nc(-c2ccccc2)oc1O | 102%
CCOC(=O)/C(=C\c1ccc2ccccc2c1)P(=O)(OCC)OCC | 39.8%
O=C(NOC(=O)c1ccccc1)c1ccccc1 | 107%
C/C=C/c1cc2c(c(=O)o1)C(=O)[C@@H](O)[C@H](C)O2 | 18.2%
C/C(=N\NC(=S)N1CC2CCC(CC2)C1)c1ccccn1 | 30.4%
CC1(O)CCCCCC1 | 96.1%
CCC(C)C(N)C(=O)NC(CC(N)=O)C(=O)NC(CC(C)C)C(=O)NC(CCCCN)C(=O)NC(C)C(=O)NC(CC(C)C)C(=O)NC(C)C(=O)NC(C)C(=O)NC(CC(C)C)C(=O)NC(C)C(=O)NC(CCCCN)C(=O)NC(CCCCN)C(=O)NC(C(=O)NC(CC(C)C)C(N)=O)C(C)CC (stereo not given) | 134%
